Measurements reported in PubChem BioAssay (NCI).
The panel holds about 79,000 compounds, 15% with a hit somewhere; the sample as a whole holds those more often. The source made the active and inactive calls. Cut-off read from the data, not from the text of the source: active = growth inhibition above about 70%; inactive = the rest. Where a SMILES comes first, the peptide text is derived from it. The star is where a group is joined. Cbz = O=C(OCc1ccccc1)*

How the values were obtained:
[1] = NCI Yeast Anticancer Drug Screen. Data for the rad50 strain (AID 155);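 note: 0% = growth of vehicle-only cultures of the same strain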; settings: S. cerevisiae rad50 strain growth inhibition; at 50.0 µM; active compounds read high
In short: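 Inhibition values express reduced yeast growth in compound-treated cultures relative to vehicle-treated controls.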

[2] = NCI Yeast Anticancer Drug Screen. Data for the mec2-1 strain (AID 157); settings: S. cerevisiae mec2-1 strain, at 50.0 µM, active compounds read high
In short: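 Using mec2-1 yeast: add compound, measure growth, express inhibition versus vehicle-treated cultures.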

[3] = NCI Yeast Anticancer Drug Screen. Data for the sgs1 mgt1 strain (AID 161);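 note: 0% = growth of cultures given vehicle only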; settings: S. cerevisiae sgs1 mgt1 strain, at 50.0 µM, active compounds read high
In short: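 Percent growth inhibition was derived by comparing compound-exposed mutant yeast with vehicle-exposed cultures. The strain carries alterations in DNA damage repair.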

[4] = NCI Yeast Anticancer Drug Screen. Data for the cln2 rad14 strain (AID 165);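 note: 0% = growth equal to vehicle treated cultures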; settings: S. cerevisiae cln2 rad14 strain, at 50.0 µM, active compounds read high
In short: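 Yeast strain cln2 rad14, bearing defects in cell cycle control and DNA repair, serves as the test system; values reflect growth inhibition compared with vehicle.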

[5] = NCI Yeast Anticancer Drug Screen. Data for the bub3 strain (AID 167); settings: S. cerevisiae bub3 mutant strain, at 50.0 µM, active compounds read high
In short: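 Steps: expose the mutant yeast strain to compound; grow alongside vehicle-treated cultures; measure growth; express inhibition against the vehicle cultures.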

[6] = NCI Yeast Anticancer Drug Screen. Data for the mlh1 rad18 strain (AID 175); settings: S. cerevisiae mlh1 rad18 strain growth inhibition; at 50.0 µM; active compounds read high
In short: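 Steps: expose repair-defective yeast to compound; measure growth; express inhibition against vehicle-treated controls.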

Measured: growth inhibition

NC(N)=NNC(=O)C(=O)O
inactive: [1] -4.5% | [2] -7.9% | [3] 3.85% | [4] -19.5% | [5] -7.6% | [6] 7.9%

Cc1c(OC(C)C(=O)O)ccc2c(-c3ccccc3)cc(=O)oc12 (configuration not stated)
inactive: [1] 2.95% | [2] 12.7% | [3] 23.9% | [4] 27.2% | [5] 5.9% | [6] 38.2%

CCOC(=O)C(=N\Nc1cc(C)cc(C)c1)/C(C)=N\NC(N)=S
inactive: [1] 25.1% | [2] 38.8% | [3] 20.1% | [4] 57.5% | [5] 58.5% | [6] 45.6%

CN(C)C(=O)CCOc1ccccc1
inactive: [1] 0.55% | [2] -12.6% | [3] -18.9% | [4] -56.3% | [5] -7.05% | [6] -7.2%

COC(=O)C(NC(=O)C(C)NC(=O)C1CCCN1C(=O)CNC(=O)C(CO)NC(=O)C(NC(=O)OCc1ccccc1)C(C)O)C(C)O (configuration not stated) (Cbz-TSGPAT-OMe; configuration not given here)
inactive: [1] 3.3% | [2] -5.9% | [3] -4.7% | [4] -10.2% | [5] -7.8% | [6] 10.6%

O=C(O)c1ccc2c(c1)S(=O)(=O)NC2=O
inactive: [1] 1.15% | [2] 10.2% | [3] 13% | [4] -26.1% | [5] 12.1% | [6] -8%

CCC(O)(Cc1ccccc1)C(C(=O)O)c1ccccc1 (configuration not stated)
inactive: [1] -32% | [2] -31.1% | [3] 4.6% | [4] 4.9% | [5] -28.1% | [6] -26%

C/C=C(\C)CCC(C)(O)CC (configuration not stated)
inactive: [1] 2.2% | [2] -15.6% | [3] 7.45% | [4] 3% | [5] -22.4% | [6] 14.1%

Nc1n[n+](-c2ccc(Cl)cc2)no1
active: [2] 87.8% | [3] 87.4% | [4] 81.7% | [5] 82.8% | [6] 91.7%
inactive: [1] 67%

CC1CCCC2C(=O)OC(=O)C12 (configuration not stated)
inactive: [1] -5.3% | [2] -9.6% | [3] -13.1% | [4] -60.6% | [5] -21.1% | [6] -11.4%

CNc1nc(C)nc(NC)n1
inactive: [1] -29.9% | [2] -5.1% | [3] -30.4% | [4] -36.2% | [5] 18.4% | [6] -22.9%

CC1CCCCC[N+]1(C)CCO (configuration not stated)
inactive: [1] -8.5% | [2] -7.15% | [3] -6.25% | [4] -30.7% | [5] -7.85% | [6] -4.8%

N#CC1CC2c3ccccc3C1([N+](=O)[O-])c1ccccc12 (configuration not stated)
inactive: [1] 54.5% | [2] 26.9% | [3] 12.8% | [4] 43% | [5] 45%
active: [6] 70.7%

Cc1ccccc1NC(=S)NN
inactive: [1] 22.2% | [2] 14.7% | [3] 14.1% | [4] 16.6% | [5] 11.9% | [6] 12.3%

O=c1nc(/C=C/c2ccccc2Cl)cc2n1CCN2CCO
inactive: [1] -17.4% | [2] -10.7% | [3] -4.2% | [4] 4.1% | [5] -3.1% | [6] -10.2%

Cc1cc2c(C(C)C)c(O)c(O)c(C=Nc3ccc(-c4ccccc4)cc3)c2c(O)c1-c1c(C)cc2c(C(C)C)c(O)c(O)c(C=Nc3ccc(-c4ccccc4)cc3)c2c1O
inactive: [1] -24.2% | [2] -10.4% | [3] -24.2% | [4] -15.2% | [5] -8.5% | [6] -7.4%

C=C1C(=O)OC2CCC3OC(C)(C)OC3C12 (configuration not stated)
inactive: [1] 6.2% | [2] 17.5% | [3] 15.4% | [4] -16.9% | [5] 31.9% | [6] 10.6%

Cn1c(=O)c(Br)c(C=O)n(CCO[N+](=O)[O-])c1=O
inactive: [1] -8.25% | [2] 32% | [3] 3.85% | [4] 15.6% | [5] 38.6% | [6] -27.6%

Cc1ccc(S(=O)(=O)OC2C(OC(=O)c3ccccc3)OCC(O)C2O)cc1 (configuration not stated)
inactive: [1] 23.6% | [2] 2.45% | [3] 6.1% | [4] -11.8% | [5] 6.5% | [6] 3.35%

O=C1Nc2ccccc2C1=O
inactive: [1] -0.85% | [2] 11.4% | [3] -31.8% | [4] -22.5% | [5] -12.3% | [6] -50%

Br/C=C\Br
inactive: [1] -2.85% | [2] 0.15% | [3] -7.45% | [4] 28.6% | [5] -12.8% | [6] 5.35%

O=C(O)Cc1cccc2c(=O)cc(Cc3ccccc3)oc12
inactive: [1] -13.8% | [2] -16.6% | [3] -11.5% | [4] 6.6% | [5] 20.1% | [6] -15%

O=[N+]([O-])c1cccc(Cc2nc3ccccc3nc2-c2ccccc2)c1
inactive: [1] 34.9% | [2] 18.2% | [3] 13.7% | [4] 4.1% | [5] 48.6% | [6] 37.7%

O=S(=O)(Cl)c1c(F)c(F)c(F)c(F)c1F
inactive: [1] -31.3% | [2] -41.1% | [3] -19.9% | [4] 24.1% | [5] -0.25% | [6] -21.4%

CCCCCCC(=O)/C=C/c1ccc(OC)cc1
inactive: [1] -12.5% | [2] -6.55% | [3] -14% | [4] 3.6% | [5] -11.6% | [6] -16.1%

CNC1C(O)C(OC2C(N)CC(N)C(OC3OC(CN)=CCC3N)C2O)OCC1(C)O (configuration not stated)
inactive: [1] -17.3% | [2] -43.3% | [3] -34.1% | [4] -15.6% | [5] -25.8% | [6] -5.15%

NC(=O)c1ncn2c(=O)n(CCl)nnc12
active: [2] 81.6% | [6] 83.5%
inactive: [1] 57.4% | [3] 29.6% | [4] 45.5% | [5] 57.5%

C[Si](C)(C)CCCn1ccc(=O)[nH]c1=O
inactive: [1] 45.6% | [2] 7.45% | [3] 27.8% | [4] -8.15% | [5] 29.4% | [6] -26.3%

CCN(CC)c1ccc(N=C2C=C(C(=O)Nc3ccccc3OC)C(=O)c3ccccc32)c(C)c1
inactive: [1] -24.6% | [2] -28.6% | [3] -12.7% | [4] 5.25% | [5] -2.6% | [6] -16.5%

O=C(O)C(Br)Cc1cccc([N+](=O)[O-])c1 (configuration not stated)
inactive: [1] 9.4% | [2] -9.35% | [3] 10.6% | [4] -5.65% | [5] 3.45% | [6] 17.7%

CCN(CC)c1c(C)c(-c2ccccc2)oc(=O)c1Cl
inactive: [1] 0.3% | [2] -1.05% | [3] 3.7% | [4] 11.1% | [5] 6.85% | [6] 6.95%

COc1cc2c(OC)cc1CSCc1sc(C)c(c1Br)CSC2
inactive: [1] 19.1% | [2] 21.5% | [3] 4.7% | [4] -26.6% | [5] 12.7% | [6] 14.8%

C=C(Br)CNCC(=C)Br
inactive: [1] 2.2% | [2] 7.25% | [3] 5% | [4] 9.65% | [5] 18.2% | [6] -18.6%

CC(=O)C(Cc1cccc([N+](=O)[O-])c1)Cc1cccc([N+](=O)[O-])c1
inactive: [1] -3.7% | [2] -7.8% | [3] -6.6% | [4] -38% | [5] 15.8% | [6] -9.45%

CC(C)C1CCC(C)(C(=O)Oc2ccccc2-c2ccccc2)C1 (configuration not stated)
inactive: [1] 13.1% | [2] 23.4% | [3] 9.75% | [4] -11.6% | [5] 22.2% | [6] 13.6%

Cc1ncc([N+](=O)[O-])n1Cc1nncs1
inactive: [1] -9.35% | [2] -11.4% | [3] -7.95% | [4] -31.9% | [5] -19.3% | [6] -14.2%

Cc1ccsc1/C=N/NC(N)=S
inactive: [1] 30% | [2] -7% | [3] 32.5% | [4] 5.55% | [5] 9.2% | [6] 28.7%

O=c1cc(CCl)nc2c3ncn(C4OC(CO)C(O)C4O)c3ncn12 (configuration not stated)
inactive: [1] -11.8% | [2] -16.5% | [3] -0.25% | [4] -5.95% | [5] -8.15% | [6] -0.55%

CC(C)(C)c1cc(C#N)cc(Br)c1O
active: [1] 98.6% | [2] 98.7% | [3] 99.3% | [4] 97.2% | [5] 97.7% | [6] 98.7%

Cc1ccc(S(=O)(=O)NC2(C=O)CCCC3CCCCC32)cc1 (configuration not stated)
inactive: [1] 33% | [2] 6% | [3] -5.45% | [4] -9.15% | [5] 0% | [6] 20.6%

CC1(O)CCC(C(C)(C)C)CC1 (configuration not stated)
inactive: [1] 22.6% | [2] 12.3% | [3] -1.2% | [4] 2.05% | [5] 2.95% | [6] 11.1%

CC1=C(c2cc(C(=O)Nc3ccc(Cl)cc3)nc(=S)[nH]2)Sc2ccccc2N1
inactive: [1] -30.9% | [2] -15.2% | [3] -46% | [4] -1.45% | [5] -5.65% | [6] -35.4%
